NALP3 yeast inh = NALP3 inhibition in yeast. Yeast reconstituted NLRP3/ASC/caspase-1, beta-gal luminescence, 24 h. inhibition, % at 10 µM. actives 0.39% (n = 330,000);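 active means inhibition of 50% or more; inactive means inhibition below 50%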;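 further: plate controls were induced DMSO wells for no effect and uninduced yeast grown without galactose for full effect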
TIM10 inh = TIM10 yeast growth inhibition; S. cerevisiae TIM10 strain growth, BacTiter-Glo luminescence, 24 h; inhibition, % at 10 µM; actives 1.4% (n = 330,000);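 active means inhibition of 40% or more at the single tested concentration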;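 further: wild-type TIM10 isogenic control strain grown at permissive 25 °C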
NALP1 inh = blocks the NALP1 inflammasome reconstituted in yeast. actives 0.61% (n = 280,000). inhibition, % at 10 µM. S. cerevisiae NALP1/ASC/caspase-1 growth, X-gal OD620, 72 h; in the data active means inhibition mostly above about 24%, no sharp cut-off; inactive means mostly below about 32%
tim23-1 inh = inhibits growth of tim23-1 mutant yeast; actives 1.3% (n = 330,000); AID 463212; S. cerevisiae tim23-1 growth, BacTiter-Glo luminescence, 24 h; inhibition, % at 20 µM;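 active means growth inhibition of the mutant yeast at or above 50%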;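 further: temperature-sensitive mutant grown at 25 °C; plate controls were DMSO-treated mutant yeast for no effect and medium wells lacking yeast for full effect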
tim10-1 inh = tim10-1 yeast growth inhibition; S. cerevisiae tim10-1 ts strain growth, BacTiter-Glo, 24 h; inhibition, % at 20 µM; actives 2.2% (n = 330,000);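 active means inhibition of at least 40%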;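 further: mutant grown at 25 °C; 0% = DMSO wells with yeast and 100% = wells holding no yeast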
tim10-1 confirm = confirmation of tim10-1 mutant yeast growth inhibitors | actives 56% (n = 7,400) | inhibition, % at 20 µM | shares compounds with tim10-1 inh | S. cerevisiae tim10-1 ts strain growth, BacTiter-Glo, 24 h;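 active means inhibition of yeast growth at or above a set limit in either of two repeat tests at 20 µM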;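 further: tim10-1 mutant grown at permissive 25 °C to find synthetic lethal compounds; 0% = DMSO yeast wells and 100% = medium wells without yeast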
Numbers without * were called inactive; x = no result given. Rows were chosen to be rich in hits. Some 4% of all compounds tested hit in one or more screens of this group.

SMILES	NALP3 yeast inh	TIM10 inh	NALP1 inh	tim23-1 inh	tim10-1 inh	tim10-1 confirm
COC(=O)CN1C(=S)N(c2ccc(OC)cc2)C(=O)/C1=C/c1ccc(N2CCOCC2)cc1	x	x	1.7	x	x	x
CN(C)S(=O)(=O)c1ccc(C(=O)Nc2ccccc2C(=O)NCCCN2CCOCC2)cc1	15.4	3.8	x	4.0	0.7	x
Cc1cc(/C=C(\C#N)C(=O)NCc2ccco2)c(C)n1C1CCCC1	10.1	-4.8	16.1	36.5	45.6*	30.6
O=C(c1cc2cc(Cl)ccc2[nH]1)N1CCN(Cc2ccc3c(c2)OCO3)CC1	-4.9	24.5	16.3	37.2	48.8*	-27.4
Clc1ccccc1Nc1nnc(-c2ccncc2)s1	37.3	30.2	31.9	42.5	40.4*	40.9*
O=[N+]([O-])c1cccc(S(=O)(=O)N2CCCCC2c2cccnc2)c1 (centres undefined)	5.2	14.9	12.4	28.2	25.6	x
Cc1ccc2cccc(NC(=S)NC(=O)c3c(Br)cnn3C)c2n1	14.3	18.5	-4.0	19.3	37.5	x
C=CCn1c(O)c(C2=c3ccccc3=NC2=O)sc1=Nc1ccc(O)cc1	10.2	6.0	-12.1	38.5	63.0*	25.4
COc1ccc(CN2CCN(c3cccc(C)c3C)CC2)cc1OC	-35.8	-0.8	33.8	8.2	10.7	x
COc1ccc(-n2c(C)nc3c(cnn3-c3ccc(Cl)cc3)c2=O)cc1	3.9	24.9	6.5	29.6	40.9*	8.3
C/C(CC(=O)Nc1cccc(Cl)c1Cl)=N\NC(=O)c1ccccc1N	1.0	25.4	-24.0	16.7	40.6*	29.4
CN1C(=O)C(O)(CC(=O)/C=C\c2ccc3c(c2)OCO3)c2ccccc21 (centres undefined)	15.6	35.5	10.1	39.5	41.9*	28.4
COC(=O)c1ccc(N2CCN(S(=O)(=O)c3ccccc3)CC2)c([N+](=O)[O-])c1	12.8	3.2	41.3	30.5	42.4*	14.9
CCCCCCC(=O)c1c(C)[nH]c(C(=O)OCC)c1C	22.2	8.9	7.4	27.2	40.5*	19.4
Fc1ccc(CNC(=S)Nc2cccc(C(F)(F)F)c2)cc1	5.4	39.8	7.0	30.5	51.5*	43.0*
CCOC(=O)c1ccc(Nc2ncnc3c2cnn3C)cc1	19.8	-3.8	3.9	9.0	1.6	x
CCOc1ccc(OCc2ccc(C(=O)N3CCCC(C)C3)cc2)cc1 (centres undefined)	38.9	6.7	-0.2	33.4	41.1*	17.1
Oc1c(Cl)cc(Cl)cc1/C=C/c1ccc2cccc(O)c2n1	-17.8	25.7	3.6	29.9	43.2*	33.1*
O=C(NC(=S)Nc1cccc(C(F)(F)F)c1)c1csnn1	15.5	13.9	5.0	42.6	52.0*	35.6*
COc1ccc(-c2cc(C(F)(F)F)nc(N3CCOCC3)n2)cc1	7.2	-16.8	2.5	-19.6	-9.2	x
O=C(OCN1C(=O)C(=O)c2ccccc21)c1ccc(Cl)cc1	11.5	-5.2	-24.5	35.9	-31.8	x
Clc1ccccc1-c1nn2c(-c3ccncc3)nnc2s1	8.1	30.6	-10.6	34.8	43.4*	42.9*
Cc1csc(NC(=O)CSc2nc(C(C)C)nc3ccccc23)n1	19.6	10.2	-22.1	26.5	-10.0	x
Cc1cccc(CSC(Nc2ccc(F)cc2)=C(C#N)C#N)c1	11.6	24.0	10.7	25.4	43.6*	28.1
COc1ccc(-c2cc(=O)oc3cc(OCC(=O)NCc4ccccn4)ccc23)cc1	-6.7	5.6	5.4	-5.8	-12.7	x
SMILES	NALP3 yeast inh	TIM10 inh	NALP1 inh	tim23-1 inh	tim10-1 inh	tim10-1 confirm
Oc1cccc2ccc(/C=C/c3cccs3)nc12	17.8	18.9	5.2	41.0	41.0*	18.0
CCc1nn(CCCC(=O)N2CCN(c3cccc(C)c3C)CC2)c(=O)c2cc3occc3n12	33.9	27.4	14.5	38.3	54.0*	20.6
CCCC1=Nc2cc(C(=O)N3CCC(C(=O)OCC)CC3)ccc2Sc2ccccc21	8.8	-1.2	8.6	22.1	41.2*	-12.1
CN1CC(c2ccccc2)C2(SC(=S)N(Cc3ccco3)C2=O)C12C(=O)Nc1ccccc12 (centres undefined)	21.3	13.3	11.9	19.3	44.2*	16.4
NC(=O)C1CCN(c2oc(-c3ccccc3)nc2S(=O)(=O)c2ccc(Br)cc2)CC1	9.9	-1.8	11.6	-5.7	1.4	x
CC(C)(C)OC(=O)NC(CNCc1ccccc1)Cc1ccccc1 (centres undefined)	25.1	15.4	x	14.4	11.8	x
COCCn1c(SCC(=O)NN2C(=O)NC(C)(c3ccccc3)C2=O)nnc1-c1ccncc1 (centres undefined)	-6.0	1.6	x	8.0	-0.4	x
Cc1ccc(OC(=O)c2ccc(Cl)c([N+](=O)[O-])c2)cn1	9.5	14.5	15.7	26.9	29.9	x
COc1ccc(/C=C(\C#N)C(=O)NCC2CCCO2)cc1OC (centres undefined)	-1.7	22.8	22.6	46.1	40.0*	10.8
Cc1nc2cc(C(=O)OCC(=O)NC34CC5CC(CC(C5)C3)C4)ccc2n1-c1ccccc1	1.3	27.8	x	34.2	40.2*	31.9*
N#CC1=C(N)SC(N)=C(C#N)C1Cc1ccccc1	0.7	6.7	-8.6	18.6	29.4	x
COc1ccc(Cl)c2c1[nH]c1nc(SCc3ccccn3)nnc12	16.3	26.0	9.4	16.9	42.3*	24.7
Cc1ccc(/C=N/Nc2cccc3cccnc23)c(O)c1	31.5	8.4	1.7	15.0	34.9	x
Cc1nccn1CCOc1ccc(Cl)cc1	4.8	6.6	12.9	-2.0	-1.2	x
COC(=O)CN1C(=S)N(c2ccc(OC)cc2)C(=O)/C1=C/c1ccc(OC)cc1	-18.3	26.8	-20.0	38.8	49.9*	36.6*
Cc1cccc(N=C2Sc3nc4c(C)c(C)ccc4cc3CN2CCN2CCOCC2)c1	16.8	39.5	-7.2	47.5	52.8*	36.6*
COc1ccc(N=Nc2cc(C)ccc2O)cc1	9.4	15.7	6.4	8.8	25.5	x
CC1=NN(c2ccc(Cl)c(C(=O)O)c2)C(=O)/C1=C\c1ccc(-c2ccc(C(=O)O)cc2)o1	x	x	0.3	x	x	x
CCOc1ccc(CN(C)C(=O)CN2C(=O)NC(c3ccccc3)(c3ccccc3)C2=O)cc1	18.9	11.7	x	-3.5	-2.9	x
Cc1sc(N2CCN(S(=O)(=O)c3ccc4c(c3)NC(=O)CO4)CC2)nc1-c1ccccc1	10.6	11.3	0.1	-0.9	47.1*	-20.1
Fc1cccc(F)c1/C=C/c1ccc2ccccc2n1	7.6	7.1	17.9	24.6	17.3	x
Cc1cccc(C)c1NC(=O)COC(=O)c1ccc([N+](=O)[O-])o1	20.9	-105.8	9.2	-48.8	-97.1	x
N#Cc1nc(-c2ccc(F)cc2)oc1N1CCCC1	6.9	-5.1	7.9	19.1	26.4	x
COc1cc(C(=O)NCC2CCCO2)ccc1OCc1ccc(Cl)cc1Cl (centres undefined)	28.9	17.6	x	33.2	43.0*	29.6*
Cc1cc(NC(=O)CSc2ncnc3sc(C)c(C)c23)no1	5.9	-41.1	1.1	-20.3	10.7	x
S=c1[nH]nc(-c2ccccc2)n1/N=C/c1ccc(-c2ccccc2Cl)o1	8.7	25.1	19.7	30.9	44.7*	22.1
CCN1CCN(S(=O)(=O)c2ccc(OC)c(NC(=O)c3ccccc3)c2)CC1	-9.6	-9.1	10.0	-3.3	-10.6	x

Screening data from PubChem.
